Pf growth 96h: P. falciparum growth inhibition at 96 hours | P. falciparum luciferase reporter growth, 96 h | Potency, µM (doses to about 28.7 µM), for inactives: top-dose activity change, negative = inhibition, most hits filed as inhibitors | hit rate 6.9% among 320,000; further: on the % scale 0 is the no-effect control and ±100 the full control effect
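Erythrocytes infected with luciferase-expressing P. falciparum were dispensed at 2% hematocrit and 0.05% parasitemia (final), then incubated with compounds 96 hours at 37 C in 5% CO2. Luminescence after detection reagent addition reported growth.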
Pf growth 48h: P. falciparum growth inhibition at 48 hours (one generation); P. falciparum luciferase growth in erythrocytes, 48 h; Potency, µM (series often up to 28.7 µM), without a hit: at the highest dose activity change, negative = inhibition, usual class: inhibitors; hit rate 5.9% among 310,000; further: on the % scale 0 is the no-effect control and ±100 the full control effect
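Luciferase-expressing P. falciparum in infected erythrocytes (2% hematocrit, 0.1% parasitemia final) in RPMI 1640/0.5% Albumax were exposed to compound for 48 hours at 37 C, 5% CO2; growth read as luminescence.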
AMA1-RON2 inh: disrupts binding of P. falciparum AMA1 to RON2; AlphaScreen AMA1-biotinylated RON2 peptide binding; Potency, µM (doses to about 58.2 µM), without a hit: at the highest dose activity change, negative = inhibition, usual class: inhibitors; AID 720542; hit rate 0.2% among 360,000;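 further: 0% = vehicle wells and -100% = peptide control; nearly all actives have a fitted effect of over 45% in size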
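AMA1 (3D7) with his tag at 25 nM final met compounds first, then biotinylated RON2 peptide at 25 nM; detection used donor plus acceptor beads, 10 µg/mL apiece, read by AlphaScreen after 30 min at room temperature.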
Sm TGR block: inhibitors of Schistosoma mansoni thioredoxin glutathione reductase; Q962Y6; purified TGR, DTNB reduction, TNB absorbance 405 nm; Potency, µM (titrated, usually from 114 µM), without a hit: top-dose activity change, negative = inhibition, actives largely listed as inhibitors; hit rate 3% among 360,000; further: on the % scale 0 is the no-effect control and ±100 the full control effect; nearly all actives have a fitted effect of over 60% in size
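First, TGR (20 nM dispensed) and NADPH were mixed with compound. Second, a 15 min room-temperature incubation followed. Third, further NADPH and then DTNB were added to start the reaction. Finally, TNB absorbance was monitored kinetically.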
NS1 inh: inhibitors of influenza NS1 protein function. hit rate 0.4% among 270,000. Potency, µM (highest dose often 46.1 µM), without a hit: at the top dose activity, positive = more growth; calls by dose curve; further: actives are rising curves; nearly all actives have a fitted effect of over 50% in size
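OD600 was taken as the measure of yeast growth restored by compound in an NS1-expressing S. cerevisiae strain. Cells had been washed out of glucose medium and diluted 1:100 into galactose -URA medium, pH 6.0.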
* = called active by the depositor; ? = inconclusive; · = not tested or not shown; [ ] = another dose, or the depositor's remark. Only some compounds are listed: those with a hit (about 11% of all), similar ones and a draw of the others. Unless noted, the call rests on the fitted dose curve; in most records, active means well fitted curve in the direction sought with a large enough effect; inconclusive means small, poorly fitted or top-dose-only effect, or another doubt; inactive means no such curve, though single readings can be large; an effect the other way counts as inactive or inconclusive. Potency means the concentration at half of the fitted maximal effect.

SMILES	Pf growth 96h	Pf growth 48h	AMA1-RON2 inh	Sm TGR block	NS1 inh
Cc1cc[n+](Cc2ccccc2)cc1	9.3µM*	3.7µM*	2%	0%	·
COc1cccc(NC(=O)CN(C)CC(=O)NCc2ccc(F)cc2)c1	·	·	-5%	·	·
COc1ccccc1CNC(=O)COc1ccc(S(=O)(=O)N2CCCC2)cc1	-28%	13µM*	-14%	5%	3%
CCc1nnc(NS(=O)(=O)c2ccc(NC(=S)NC(=O)c3ccncc3)cc2)s1	56%	87%	10%	20µM*	15%
CCOc1ccc(C(=O)NCC(=O)OCC(=O)N2CCCC2)cc1	-28%	33%	7%	-6%	·
COc1ccc(C2=C(Nc3ccc(C)cc3C)c3ccccc3C2=O)cc1	·	·	·	-18%	·
O=C(/C=C\c1ccccc1)NC1CC(=O)N(c2ccccc2)C1 (centres undefined)	·	·	·	4%	·
O=C(Nc1ccc2c(c1)OCCO2)C1CCN(C(=O)c2ccccc2)CC1	?	43%	2%	15%	-3%
CCOc1ccccc1NC(=O)C(Cc1ccccc1)NS(=O)(=O)c1ccc2c(c1)oc(=O)n2C (centres undefined)	·	·	·	-15%	·
CCC(=O)N1CCc2cc(Br)cc(S(=O)(=O)C3(C(=O)OC)CC3)c21	?	4.1µM*	10%	1%	-42%
CNC(=O)C(=O)NCCC1CCCCN1S(=O)(=O)c1cccs1 (centres undefined)	2%	13%	-7%	-3%	·
O=C(CCCCC(=O)NCc1cccs1)NCc1cccs1	?	7%	-4%	3%	4%
Cc1cc(NC(=O)CSc2nnc(COc3ccccc3)n2Cc2ccco2)no1	8.3µM*	-16%	?	-8%	4%
COc1cccc(CNn2c(-c3cccc(C)c3)nc3ccccc3c2=O)c1	9.3µM*	·	-4%	-11%	-1%
CCc1[nH]nc(C(=O)NC2CCCN(Cc3ccccc3F)C2)c1C (centres undefined)	13µM*	0%	-1%	-22%	-9%
CCOC(=O)C1C(C(=O)NN)C1C(=O)Nc1ccccc1 (centres undefined)	8%	13µM*	8%	7%	·
CC(=O)Nc1ccc(S(=O)(=O)N2CCN(Cc3cccs3)CC2)cc1	-15%	11%	-22%	·	0%
CCC(C(=O)OCC(=O)N1CCN(S(=O)(=O)c2ccc(C)cc2C)CC1)c1ccccc1 (centres undefined)	9.3µM*	13µM*	10%[11.6 µM]	0%	·
CSc1ccccc1C(=O)NC1CCCN(Cc2ccccc2F)C1 (centres undefined)	-8%	-12%	0%	1%	2%
O=C(Nc1ccc(C(=O)N2CCCC2)cc1)c1ccccc1	·	·	-4%	·	·
CCOC(=O)c1ccc(N2C(=O)CC(N3CC=C(c4ccc(F)cc4)CC3)C2=O)cc1 (centres undefined)	·	?	21%	5.6µM*	-13%
COc1ccc(CNC(=O)CCc2cn(C)c3ccccc23)cc1	·	·	·	-3%	·
CSc1ccccc1C(=O)N1CCc2ccc(NC(=O)c3ccccn3)cc2C1	·	·	-2%	·	·
CN1CC(=O)N(CC(=O)Nc2ccc(N(C)C)cc2)c2ccccc2C1=O	9%	31%	5%	50µM*	2%
CC(=O)N1CCCC(C)(C(=O)Nc2ccc3nc(C)ccc3c2)C1 (centres undefined)	·	·	-2%	·	·
SMILES	Pf growth 96h	Pf growth 48h	AMA1-RON2 inh	Sm TGR block	NS1 inh
CCNC(=O)C1(C)CCN(C(=O)c2ccc(F)c(Cl)c2)C1 (centres undefined)	·	·	-2%	·	·
CC1CCc2nn(CC(=O)NCc3ccc(F)cc3)cc2C1 (centres undefined)	9.3µM*	-2%	0%	0%	10%
CN(C)c1ccc(/C=N\NC(=S)SCN2C(=O)C3CCC(C)(C2=O)C3(C)C)cc1 (centres undefined)	?	?	54%	?	?
COc1cccc(-c2nc(-c3ccc(NC(=O)c4cccnc4)cc3)no2)c1	12µM*	?	-7%	0%	-9%
O=C1NCN(c2ccccc2)C12CCN(CCCOc1ccc(F)cc1)CC2	-15%	17µM*	·	·	·
Cc1noc(C)c1COc1ccccc1C(=O)NC(C)c1ccc(Cl)cc1 (centres undefined)	5.2µM*	13µM*	-5%	-3%	·
COc1ccc(NC(=O)CN(C)CC(=O)c2c(C)[nH]c3ccccc23)cc1	12µM*	?	38%[11.6 µM]	?	·
CN(Cc1ccco1)S(=O)(=O)c1ccc(CN2C(=O)c3cccnc3C2=O)s1	-15%	7%	10%	-4%	-1%
COc1ccccc1/C=C1\SC(=S)N(CCC(=O)N2CCN(C)CC2)C1=O	17%	12µM*	?	4%	5%
CCOC(=O)c1cccc(NC(=O)c2cc(S(=O)(=O)N3CCCC3)cn2C)c1	·	·	·	4%	·
CCOC(=O)C1=C(C)N(c2ccccc2)C(=O)/C1=C\c1ccc(O)c(OC)c1	?	?	?	3.2µM*	2.5µM*
CC(NC(=O)c1ccco1)C1CCCO1 (centres undefined)	5%	·	7%	5%	12%
CC(=O)c1ccc(NS(=O)(=O)c2cc(-c3cc(C)no3)ccc2C)cc1	·	·	·	1%	·
CCC1(CC)C(=N)N(C)C(=O)NC1=O	?	15%	14%	-7%	7%
CCOC(=O)c1ccc2oc(=O)n(Cc3ccccc3)c2c1	·	·	·	6%	·
C[C@@]12CCC=C[C@H]1[C@H](c1ccccc1Br)N(Cc1ccccc1)C2=O	·	·	-15%	·	·
O=C(CCSc1nc(-c2ccc3c(c2)OCO3)cc(C(F)(F)F)n1)NCc1ccccc1	6%	?	?	-15%	12%
O=C(Nc1ccc(Cl)cc1)c1ccco1	5.2µM*	131%	-5%	2%	-21%
CCOC(=O)Cc1ccc(NC(=O)N(C(C)C)C2CCN(C(C)=O)CC2)cc1	·	·	·	1%	·

Assay outcomes from PubChem BioAssay.
